# Lamin A splicing – LMNA splicing modulation | HeLa LMNA splicing GFP/RFP minigene ratio, 48 h | Potency, µM (top dose mostly 46.1 µM), for the others: at the top dose ratio change, negative = inhibition, hits mostly inhibitors | hit rate 0.01% among 200,000 | AID 1487; active = well fitted inhibition curve with a large enough effect in the signal ratio, with a control signal flat, not every such curve was filed as active; inconclusive = small, poorly fitted or top-dose-only effect, or effect the other way, or a change in a side signal; the % refers to the signal ratio; note: potency is the fitted concentration of half-maximal effect; % is set by controls: 0 for no effect and ±100 for the full control effect
#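 S3 HeLa cells stably expressing lamin A-EGFP splicing minigene plus DsRed2, 600 cells/well, 48 h compound exposure at 37C. Laser-scanning cytometry; analysed as GFP (500-530 nm)/RFP (575-640 nm) total intensity ratio; 0.5% DMSO vehicle.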
# NPSR antagonist – neuropeptide S receptor (human) antagonism, cAMP. Potency, µM (top dose mostly 38.3 µM), without a hit: at the highest dose activity change, negative = inhibition, hits mostly inhibitors. CHO-NPSR cells, cAMP TR-FRET, antagonist mode. hit rate 1% among 220,000. Q6W5P4; note: potency is the fitted concentration of half-maximal effect; % is set by controls: 0 for no effect and ±100 for the full control effect; nearly all actives have a fitted effect of over 50% in size
# Target sequence (Q6W5P4 whole entry, looked up): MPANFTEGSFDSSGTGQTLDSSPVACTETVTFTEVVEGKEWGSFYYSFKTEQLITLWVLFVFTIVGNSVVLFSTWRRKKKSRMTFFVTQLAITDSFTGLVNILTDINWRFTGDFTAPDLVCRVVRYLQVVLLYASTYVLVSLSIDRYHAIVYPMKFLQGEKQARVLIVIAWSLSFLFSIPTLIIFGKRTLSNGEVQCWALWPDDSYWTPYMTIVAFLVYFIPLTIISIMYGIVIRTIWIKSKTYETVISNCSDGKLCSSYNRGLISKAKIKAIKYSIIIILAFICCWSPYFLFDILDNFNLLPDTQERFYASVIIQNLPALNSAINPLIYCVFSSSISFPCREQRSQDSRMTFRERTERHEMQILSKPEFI
# HTT ATP protect – protects HTT-Q103 PC12 cells, measured by ATP | PC12 HTT-Q103 induced, cytoprotection, ATP luminescence, 40 h | Potency, µM (series often up to 56.4 µM), for the others: cytoprotection (ATP increase), most hits filed as activators | hit rate 0.14% among 230,000; note: potency is the fitted concentration of half-maximal effect; % of control where 0% means no effect; nearly all actives have a fitted effect of over 45% in size
#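 Cells were plated at 1500 per well in phenol red-free DMEM with 5% equine and 5% calf serum. Tebufenozide (100 nM final) and compounds were added, then ATPlite reagent, and luminescence was read.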
# CBFb-RUNX1 inh – inhibitors of human CBF-beta and RUNX1 interaction; Q01196+Q13951; AlphaScreen CBFb-His/RUNX1-biotin binding, biochemical; Potency, µM (series often up to 59.8 µM), without a hit: at the top dose activity, negative = inhibition, most hits filed as inhibitors; 230,000 tested, under 10 active; AID 1477; note: % of control where 0% means no effect
#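 Proteins preincubated together for 20 min at RT before compound addition; 15 min later, nickel and streptavidin beads were added and left 90 min prior to AlphaScreen measurement.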
# HttQ103 aggreg – reduces HttQ103-GFP aggregates in PC12 cells. PC12 HttQ103-GFP aggregates, Acumen cytometry, 40 h. Potency, µM (series often up to 46.1 µM), for inactives: at the top dose activity change, negative = inhibition, actives largely listed as inhibitors. hit rate 1.1% among 220,000. AID 1688; note: potency is the fitted concentration of half-maximal effect; % is set by controls: 0 for no effect and ±100 for the full control effect; nearly all actives have a fitted effect of over 60% in size
#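 Using laser scanning cytometry, GFP-positive aggregates were counted after lysis of PC12 cells induced with 100 nM tebufenozide to express HTT exon 1 Q103–GFP. Compounds were tested in titration.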
# MBNL1 CUG block – blocks human MBNL1 binding to CUG repeat RNA. Q9NR56. TR-FRET MBNL1-His/biotin-(CUG)12 binding, 665/545 ratio. Potency, µM (highest dose often 57.5 µM), for the others: at the highest dose activity change, negative = inhibition, usual class: inhibitors. hit rate 0.036% among 280,000. AID 2675; active = well fitted inhibition curve with a large enough effect in the signal ratio, with a control signal flat, not every such curve was filed as active; inconclusive = small, poorly fitted or top-dose-only effect, or effect the other way, or a change in a side signal; inactive = no such curve, though single readings can be large or run the other way; the % refers to the signal ratio; note: potency is the fitted concentration of half-maximal effect; % is set by controls: 0 for no effect and ±100 for the full control effect
# Target sequence (Q9NR56 whole entry, looked up): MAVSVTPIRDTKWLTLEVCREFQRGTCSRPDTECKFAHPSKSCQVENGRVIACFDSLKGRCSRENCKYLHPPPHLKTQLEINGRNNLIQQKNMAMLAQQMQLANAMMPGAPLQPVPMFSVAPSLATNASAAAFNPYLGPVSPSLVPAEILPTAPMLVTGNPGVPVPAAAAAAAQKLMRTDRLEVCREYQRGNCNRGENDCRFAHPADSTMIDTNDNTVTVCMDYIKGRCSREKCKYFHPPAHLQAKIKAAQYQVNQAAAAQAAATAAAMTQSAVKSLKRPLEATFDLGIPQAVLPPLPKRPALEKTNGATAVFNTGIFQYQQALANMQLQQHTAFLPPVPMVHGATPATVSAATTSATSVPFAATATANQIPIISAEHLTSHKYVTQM
#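 Compounds (final 92 nM to 58 uM) are added to His-tagged MBNL1 and biotin-(CUG)12, then terbium anti-His antibody and streptavidin-XL665 (5 nM final). After 60 min at room temperature, the 665/545 nm ratio is read.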
# Numbers without * were called inactive; ? = inconclusive; . = no result given; [ ] = remark or other dose. Most compounds without a hit are left out; they make up all but 1.1% or so of the library. Unless noted, calls come from the whole dose curve; as a rule, active = well fitted curve in the direction sought with a large enough effect; inconclusive = small, poorly fitted or top-dose-only effect, or another doubt; inactive = no such curve, though single readings can be large; an effect the other way counts as inactive or inconclusive.
SMILES,Lamin A splicing,NPSR antagonist,HTT ATP protect,CBFb-RUNX1 inh,HttQ103 aggreg,MBNL1 CUG block
Nc1ncnc2c1ncn2[C@@H]1O[C@H](CO)[C@H](O)[C@H]1O,-18%,-10%[46.1 µM],.,1%,.,.
CC(=O)Nc1ccc(S(=O)(=O)NC2=C(N3CCN(c4ccc(F)cc4)CC3)C(=O)c3ccccc3C2=O)cc1,11µM*,?,-87%,?,?,?
CCC(C)(C)c1ccc(OCCCC[n+]2ccc(C)cc2)c(C(C)(C)CC)c1,.,?,-80%,-2%,18µM*,-5%
O=C(O)CCS(=O)(=O)c1nc(-c2cccs2)cc(C(F)(F)F)n1,-14%,-6%[46.1 µM],4%,3%,?,11%
Cc1ccc(CNC(=O)C(=O)NCC(c2ccc3c(c2)OCO3)N2CCOCC2)cc1 (configuration not stated),6%[46 µM],.,.,.,.,.
NC(=O)n1c(O)c(C(=O)c2cccs2)c2cc(Cl)ccc21,.,.,.,?,11µM*,.
O=C1C2=CC[C@H]3C(=O)N(C[C@@H]4CCCO4)C(=O)[C@@H]3[C@@H]2[C@H](O)[C@@H]2O[C@H]12,.,.,1.4µM*,-2%[13.1 µM],.,.
COc1cc2c(cc1O)CCN[C@@]21CS[C@H]2c3c(OC(C)=O)c(C)c4c(c3C(COC1=O)N1C2C2c3c(cc(C)c(OC)c3O)CC([C@@H]1O)N2C)OCO4 (some centres not stated),.,.,-29%,.,0.0025µM*,.
CCCCCSc1nnc(-c2ccccc2NC(C)=O)c(=O)[nH]1,.,-3%,2.8µM*,5%,7%,?
CCN(CC)S(=O)(=O)c1cccc(NC(=O)Nc2cccc(C(F)(F)F)c2)c1,?,10µM*,-86%,8%,?,-22%
O=c1[nH]cc(CS(=O)(=O)Cc2c[nH]c(=O)[nH]c2=O)c(=O)[nH]1,.,.,6%[10 µM],.,.,.
COc1ccc(OC)c(CNC(=O)C2CCN(S(=O)(=O)c3cn(C)cn3)CC2)c1,13%[46 µM],.,.,.,.,.
CCNc1ncc2nc(-c3cccs3)c(=O)n(CCc3ccccc3)c2n1,?,.,1.4µM*,.,.,.
CC1=C(C(=O)OCc2ccc3c(c2)OCO3)C(c2ccccc2)NC(=O)N1 (configuration not stated),?,-3%[46.1 µM],16%,-2%,2.8µM*,-8%
CCOC(=O)/C(=C\c1cccc(O)c1)c1nc2sc(C)c(C)c2c(=O)[nH]1,?,10µM*,-29%[10 µM],1%,4%,.
Cc1ccc(N2CC(NC(=O)Cc3ccc(F)cc3)CC2=O)cc1C (configuration not stated),7%[46 µM],.,.,.,.,.
C[C@@H]1C[C@H]2[C@@H]3C[C@H](F)C4=CC(=O)C=C[C@]4(C)[C@@]3(F)[C@@H](O)C[C@]2(C)[C@@]1(O)C(=O)COC(=O)C(C)(C)C,-5%,-52%,.,11%,-12%,-11%
CCN1/C(=C/c2ccc3ccccc3[n+]2CC)C=Cc2ccccc21,?,7.9µM*,-55%[10 µM],?,3.2µM*,?
Cc1ccccc1CCN(C(=O)CN1C(=O)c2ccccc2S1(=O)=O)C(C(=O)NCC1CCCO1)c1ccncc1 (configuration not stated),-8%,-20%[46.1 µM],22%[10 µM],-3%,16µM*,-14%
CCOc1ccc(N(C(=O)OC(C)(C)C)C(=O)c2ccc(O[Si](C)(C)C(C)(C)C)cc2)c(I)c1,.,.,.,13%,.,.
NC(=O)c1ccsc1NC(=O)c1ccc(S(=O)(=O)N2CCCC2)cc1,?,2µM*,-3%,6%,7%,2%
C#C[C@@]1(O)CC[C@H]2[C@H]3CCC4=Cc5oncc5C[C@]4(C)[C@@H]3CC[C@@]21C,.,.,20%[1.9 µM],.,.,.
FC(F)(F)c1cc(CO[C@@H]2CCCN[C@H]2c2ccccc2)cc(C(F)(F)F)c1,.,.,-22%[1.9 µM],.,.,.
Cc1ccc2oc(-c3ccccc3C(=O)O)cc(=O)c2c1,-5%,1%[46.1 µM],15%[0.074 µM],5%,9%,1%
O=c1c2c3nc4ccccc4nc3n(Cc3ccccc3)c2ncn1Cc1ccco1,?,10µM*,-18%[0.074 µM],-7%,?,37%
SMILES,Lamin A splicing,NPSR antagonist,HTT ATP protect,CBFb-RUNX1 inh,HttQ103 aggreg,MBNL1 CUG block
Cn1nc(C(F)(F)F)c(C#N)c1N1CCN(c2ccccn2)CC1,7%[46 µM],-5%,-11%,-3%,-27%,.
CSCc1nnc(NC(=O)c2ccc(S(=O)(=O)N(CC(C)C)CC(C)C)cc2)o1,?,1%[46.1 µM],-60%,-27%,10µM*,0%
Nc1ccn([C@@H]2O[C@@H](CO)[C@@H](O)[C@H]2O)c(=O)n1,?,.,-63%[1.9 µM],.,.,.
COc1ccc(C)cc1S(=O)(=O)N(CC(=O)NCc1ccc(Cl)cc1)Cc1ccccc1,?,?,-25%[10 µM],4%,28µM*,-4%
C[C@H](N)C1CCC(C(=O)Nc2ccncc2)CC1 (some centres not stated),.,.,8%[1.9 µM],.,.,.
Cc1cc(C(=O)OCc2nnc(-c3ccccc3)o2)c(C)n1-c1ccccc1,?,-27%[46.1 µM],-33%,-9%,11µM*,2%
CCOC(=O)N1CCN(c2cc(NCCC(=O)O)c3c4c(onc24)-c2ccccc2C3=O)CC1,1%,10µM*,-7%[1.9 µM],?,7%,?
CCOc1ccc(N=Nc2c(=O)[nH]n3c(=O)c4c([nH]c23)CCCC4)cc1,-1%,-31%,.,-10%,?,23%
Cc1ccc(NC(=O)Cc2nnc(SCC(=O)Nc3ccccc3)n2C)cc1,1%,12%,.,5%,0.18µM*,.
COc1ccc(Cl)cc1NC(=O)CSc1nnc2[nH]c(=O)cc(C)n12,-17%[46 µM],.,.,.,.,.
CN1CCC[C@@H]1c1cccnc1.O=C(O)c1ccccc1O.O=C([OH2+])c1ccccc1O.O=C([OH2+])c1ccccc1O.[Mn],.,.,6%[10 µM],.,.,.
COc1ccc(-c2nnc(-c3cccs3)o2)cc1OC,-6%,-15%[46.1 µM],-8%[1.9 µM],9%,7%,18%
CC(C)(C)c1cc(C(=O)/C=C/c2ccc(C(=O)O)cc2)cc(C(C)(C)C)c1,.,.,2.5µM*,-7%,.,.
Cc1cccc(CSc2nc(N)c(C#N)c(-c3cccs3)c2C#N)c1,1%,?,-15%[10 µM],9%,?,12%
CCC(C)(C)c1ccc(OCCCC[n+]2cccc(C)c2C)c(C(C)(C)CC)c1,.,?,-51%[10 µM],-3%,-31%[9.22 µM],.
N[C@@]1(C(=O)O)CN[C@@H](C(=O)O)C1,.,.,-15%,4%,.,.
CC(C)N(Cc1ccccc1)C(=O)Cn1ncc2c([nH]c3ccccc32)c1=O,-2%[46 µM],.,.,.,.,.
COc1ccc(C2C(C#N)=C(SCC(=O)Nc3ccc(C)cc3)NC3=C2C(=O)CC(C)(C)C3)cc1 (configuration not stated),4%,-8%[46.1 µM],-43%,1%,11µM*,30%
CCCCCCCCCCCCCCCC(=O)NC[C@@H](COP(=O)([O-])OCC[N+](C)(C)C)OCC,.,.,2%[1.9 µM],.,.,.
Cc1ccc(Sc2c(C=O)c3ccccc3n2C)cc1,9%,?,-3%[10 µM],27%,10µM*,28%
